# Screens as filed in PubChem BioAssay.
# Many of the other results were omitted from the sample, so hits are more common in it than they were.
# RGS12 GoLoco inh: blocks human Gai1 binding to RGS12 GoLoco peptide, red readout. P63096. hit rate 0.44% among 230,000. AID 880. Potency, µM (top dose mostly 61.6 µM), for inactives: at the top dose activity, negative = inhibition, actives largely listed as inhibitors. Gai1:RGS12 GoLoco peptide FP, rhodamine, 10 min; active means well fitted inhibition curve with a large enough effect, not every such curve was filed as active; inactive means no such curve, though single readings can be large or run the other way; further: potency means the concentration at half of the fitted maximal effect; on the % scale 0 is the no-effect control and ±100 the full control effect; nearly all actives have a fitted effect of over 30% in size
# CBFb RUNX1 block: CBF-beta/RUNX1 interaction disruption; Q01196+Q13951; AlphaScreen CBFb-His/RUNX1-biotin binding, biochemical; Potency, µM (series often up to 59.8 µM), inactives show at the highest dose activity, negative = inhibition, hits mostly inhibitors; 230,000 tested, under 10 active; AID 1477; further: % of control where 0% means no effect
#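 CBF-beta (His) and RUNX1 (biotin), 30 nM each; 20 min preassociation; + compound, 15 min; + beads 50 ng each (Ni, streptavidin), 90 min; RT; AlphaScreen read.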
# ERG Ets-DNA blk: inhibitors of human ERG Ets domain-DNA interaction; hit rate 0.028% among 370,000; Potency, µM (top dose mostly 76.9 µM), inactives show at the highest dose FP activity, negative = inhibition, actives largely listed as inhibitors; P11308; fluorescence polarization, His-ERG Ets domain / labelled DNA; active means well fitted inhibition curve with a large enough effect in the polarisation, with a control signal flat; inconclusive means small, poorly fitted or top-dose-only effect, or effect the other way, or a change in a side signal; inactive means no such curve, though single readings can be large or run the other way; the % refers to the polarisation;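 further: polarization taken with two DNA probes labelled with fluorescein and Texas red; potency means the concentration at half of the fitted maximal effect; % of control where 0% means no effect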
#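 His-tagged ERG Ets domain (1 uM in the protein solution; 300mM KCl, 50mM Tris-HCl, 1mM EDTA, 1mM DTT, pH 7.5) received compound, then a probe mix of 5 nM fluorescein-DNA and 100nM Texas-615-DNA. Fluorescence polarization was read for both dyes.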
# TexasRed fluor: counter-screen for TRb-SRC2 inhibitors: fluorescence interference; TRb/SRC2 Texas Red total fluorescence interference; Potency, µM (highest dose often 106 µM), for the others: at the top dose fluorescence change, negative = quenching; hit rate 0.29% among 280,000; AID 1479; active means well fitted curve in either direction with a large enough effect; inconclusive means small, poorly fitted or top-dose-only effect; further: potency means the concentration at half of the fitted maximal effect; on the % scale 0 is the no-effect control and ±100 the full control effect
#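 Flags fluorescent or light-absorbing compounds by total fluorescence, S + 2P, at 555 nm excitation and 632 nm emission. Mixture: 20 nM Texas Red SRC2 peptide, 0.6 uM human TRb LBD, 1 uM T3, 5% DMSO; compound exposure 5 h at ambient temperature.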
# TRb-SRC2 inh: inhibitors of human thyroid hormone receptor beta-SRC2 interaction; Potency, µM (top dose mostly 106 µM), for inactives: at the highest dose activity change, negative = inhibition, usual class: inhibitors; TRbeta-SRC2 peptide binding, fluorescence polarization; receptor liganded with 1 µM T3; hit rate 0.065% among 280,000;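 further: potency means the concentration at half of the fitted maximal effect; plate controls were bound peptide for no effect and peptide without receptor for full effect; nearly all actives have a fitted effect of over 50% in size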
# Target sequence (P10828 whole entry, looked up): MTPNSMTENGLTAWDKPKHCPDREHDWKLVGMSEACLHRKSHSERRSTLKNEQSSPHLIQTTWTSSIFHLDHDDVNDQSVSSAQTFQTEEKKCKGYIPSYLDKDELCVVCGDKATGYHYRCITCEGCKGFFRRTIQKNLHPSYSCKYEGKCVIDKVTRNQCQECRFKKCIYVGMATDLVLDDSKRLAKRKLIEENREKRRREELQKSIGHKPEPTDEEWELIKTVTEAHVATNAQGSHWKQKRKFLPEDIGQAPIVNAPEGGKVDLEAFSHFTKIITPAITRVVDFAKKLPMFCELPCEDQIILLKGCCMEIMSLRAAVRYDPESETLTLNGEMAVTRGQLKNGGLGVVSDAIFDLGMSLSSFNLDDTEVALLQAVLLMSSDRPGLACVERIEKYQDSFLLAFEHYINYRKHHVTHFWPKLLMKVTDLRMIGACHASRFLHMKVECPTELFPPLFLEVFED
#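 Human TRb ligand-binding domain (0.6 uM) is mixed with 20 nM Texas Red SRC2 peptide and 1 uM T3; after compound addition and 5 hr at ambient temperature, polarization is measured and normalized to unbound and bound controls.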
# Numbers without * were called inactive; i = inactive; ? = inconclusive; · = not tested or not shown; ! = not confirmed by another sample; [ ] = dose if it differs, or a comment. Unless noted, the call rests on the fitted dose curve; in most records, active means well fitted curve in the direction sought with a large enough effect; inconclusive means small, poorly fitted or top-dose-only effect, or another doubt; inactive means no such curve, though single readings can be large; an effect the other way counts as inactive or inconclusive.
SMILES,RGS12 GoLoco inh,CBFb RUNX1 block,ERG Ets-DNA blk,TexasRed fluor,TRb-SRC2 inh
Cc1ccc(CNC(=O)c2ccc(S(=O)(=O)N3CCCCC3)cc2)cc1,·,·,5%,·,·
O=C(NCC(c1cccnc1)N1CCN(Cc2ccccc2)CC1)C(=O)Nc1ccc(F)cc1 (centres undefined),·,·,19%,5%,-8%
C[N+]1(CCCCC[N+]2(C)CCCC2)CCCC1,7%,?,·,-10%,8%
COC(=O)c1ccccc1NC(=O)/C=C/c1ccco1,13%,-6%,·,3.2µM*[quencher],?
Cc1ccc(Cl)cc1N1CCN(c2cccc[n+]2C)CC1,-62%,-4%,9%,0%[53 µM],14%[53 µM]
COC1=CC(=O)C=C(OC)C1=O,20µM*,-12%,-2%,0%,11%
COCCn1c(=O)c(-c2cccc(C#N)c2)nc2cnc(N3CCOCC3)nc21,20µM*,·,·,·,·
CCN1c2ccccc2N(C)C1(C)c1ccccc1 (centres undefined),8.9µM*,-27%,-25%,45µM*[fluorescent],?
O=C1C=C(N2CCN(c3ccccn3)CC2)C(=O)c2c(O)ccc(O)c21,6%[14.2 µM],·,-3%,·,·
COc1ccc(OC)c(-c2c3cc(O)c(=O)cc-3oc3cc(O)c(O)cc23)c1,10µM*,·,i,45µM*[fluorescent],25µM*
COc1ccc(-c2noc(N3CCC(C(=O)Nc4ccc(F)cc4)CC3)n2)cc1,·,·,0%,·,·
CC(C)(C)c1ccc(C(=O)NCC(c2cccnc2)N2CCc3ccccc3C2)cc1 (centres undefined),·,·,12%,11µM*[quencher],2%
O=C(O)c1cc(N=Nc2ccc(-c3ccc(N=Nc4ccc(O)c(C(=O)O)c4)cc3)cc2)ccc1O,·,·,·,28µM*[quencher],?
COc1ccc(-c2c(C)nn3c4c(cnc23)C(=O)CC(c2ccc(C)cc2)C4)cc1 (centres undefined),·,·,1%,14µM*[quencher],-13%
COCCCNC(=O)/C=C/c1cccc(Cl)c1,7%,-1%,-6%,-6%,2%
COC(=O)/C=C/c1cc(O)ccc1O,2.8µM*,4%,·,-4%,8%
Nc1ncnc2c1ncn2[C@@H]1O[C@H](CNC(=O)[C@H]2CCC(=O)N2)[C@@H](O)[C@H]1O,·,·,-4%,·,·
O=C(O)c1cc([N+](=O)[O-])c(Sc2nc3ccccc3[nH]2)c([N+](=O)[O-])c1,·,·,-1%,·,·
CCN1C(c2ccccc2)=C(c2ccccc2)S/C1=C/C=C1\SC(=S)N(C)C1=O,11%,?,?,18µM*[fluorescent],?
CCN(CC)S(=O)(=O)c1ccc(C(=O)NCc2ccc3c(c2)cc(C)n3C)cc1,-4%,-7%,32µM*,45µM*[fluorescent],40µM*
CC(C)c1ccc(NC(=O)CCS(=O)(=O)c2ccc(Br)s2)cc1,·,·,3%,28µM*[quencher],?
CC1(C)C(C=C(Cl)Cl)[C@H]1C(=O)OCc1cccc(Oc2ccccc2)c1 (some centres undefined),·,·,·,0%[201 µM],7%[201 µM]
Cc1c(C(=O)Nc2nc3ccccc3[nH]2)oc2ccc(Br)cc12,·,0%,-2%,3%,-5%
COc1ccc(NC(=O)CN(C)C(=O)CCCN2C(=O)c3cccc4cccc(c34)C2=O)cc1,·,·,3%,·,·
CCOCCOCCOCCO,·,·,·,-5%[201 µM],-6%[201 µM]
CS/C(=N\O)C(=O)N(C)C,·,·,·,0%[201 µM],2%[201 µM]
Cc1ccccc1CSCc1nc2ccccc2[nH]1,17%,-6%,12%,1.1µM*[quencher],-15%[53 µM]
